Results from ChEMBL document CHEMBL3988442, “University of Dundee, Small-Polar-MMV Screening Library” (2021).
For some assays here: Results with a measured potency or affinity are listed apart.

Experiments:
Set-up in all cases: scale not given: direction of the effect not stated beside the values
[1] = biological target: Protein translocase subunit SecA (Escherichia coli (strain K12)) (UniProt P10408); experiment: Assay to Identify E. coli SecA ATPase Inhibitors; assay type: functional; details: 30 µM
[2] = biological target: T1, Ubiquitin-activating enzyme e1, putative (Leishmania donovani (strain BPK282A1)) (UniProt E9BSI1); experiment: Leishmania donovani Ubiquitin Activating Enzyme (LdE1); assay type: functional; details: 30 µM
T1 sequence (whole entry): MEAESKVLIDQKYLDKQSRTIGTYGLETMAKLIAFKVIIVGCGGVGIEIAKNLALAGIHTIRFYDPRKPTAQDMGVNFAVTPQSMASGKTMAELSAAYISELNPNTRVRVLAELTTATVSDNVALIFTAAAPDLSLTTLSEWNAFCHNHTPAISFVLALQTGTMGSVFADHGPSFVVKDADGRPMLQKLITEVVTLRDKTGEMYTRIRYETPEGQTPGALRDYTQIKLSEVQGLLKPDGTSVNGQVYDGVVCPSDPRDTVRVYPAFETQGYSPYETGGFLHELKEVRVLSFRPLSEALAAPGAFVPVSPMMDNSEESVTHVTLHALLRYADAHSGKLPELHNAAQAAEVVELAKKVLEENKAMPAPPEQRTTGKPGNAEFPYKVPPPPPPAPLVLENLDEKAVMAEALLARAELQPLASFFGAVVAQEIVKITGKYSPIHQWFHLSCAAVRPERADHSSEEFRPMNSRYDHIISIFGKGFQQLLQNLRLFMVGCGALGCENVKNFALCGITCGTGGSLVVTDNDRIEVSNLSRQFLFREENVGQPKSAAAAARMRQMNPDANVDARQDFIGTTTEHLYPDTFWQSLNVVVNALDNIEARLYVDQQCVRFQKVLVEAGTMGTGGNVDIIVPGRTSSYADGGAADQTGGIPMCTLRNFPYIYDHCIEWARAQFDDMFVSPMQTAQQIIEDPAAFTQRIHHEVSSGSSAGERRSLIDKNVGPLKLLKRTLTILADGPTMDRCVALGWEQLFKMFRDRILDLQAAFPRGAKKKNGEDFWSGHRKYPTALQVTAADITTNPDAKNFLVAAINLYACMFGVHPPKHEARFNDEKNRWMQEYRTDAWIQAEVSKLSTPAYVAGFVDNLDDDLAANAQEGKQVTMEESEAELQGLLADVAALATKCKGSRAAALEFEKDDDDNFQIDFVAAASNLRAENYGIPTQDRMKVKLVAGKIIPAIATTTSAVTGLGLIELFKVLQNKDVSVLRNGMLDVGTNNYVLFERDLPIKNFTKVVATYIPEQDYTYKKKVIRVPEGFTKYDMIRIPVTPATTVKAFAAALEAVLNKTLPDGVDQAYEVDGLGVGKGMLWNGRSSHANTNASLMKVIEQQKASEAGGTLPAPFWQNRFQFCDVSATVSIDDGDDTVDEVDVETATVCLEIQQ

[3] = biological target: AMP-activated protein kinase, AMPK (Homo sapiens) (UniProt P54646+O43741+P54619+Q9UGJ0+Q9Y478+Q13131+Q9UGI9); experiment: AMP-dependent Kinase enzyme assay. An in vitro enzyme assay that detects ADP turnover that is directly proportional to AMPK activity. This uses naive AMPK that is activated during the assay with MK-8722; assay type: functional; details: 30 µM
[4] = biological target: Sialic acid-binding Ig-like lectin 9 (Homo sapiens) (UniProt Q9Y336); experiment: Hs-Siglec9 ALPHAscreen SOP 20170721; details: 10 µM
Trypanosoma cruzi = experiment: Trypanosoma cruzi phosphomannomutase and mannose-1-phosphate guanylyltransferase assay; assay type: functional; details: 10 µM
[5] = biological target: T2, Arginase-2, mitochondrial (Homo sapiens) (UniProt P78540); experiment: in vitro enzyme assay to detect the production of urea directly proportional to the activity of Arginase II; assay type: functional; details: 33.3 µM; also: in the data most compounds retested in dose-response had high values
T2 sequence (whole entry): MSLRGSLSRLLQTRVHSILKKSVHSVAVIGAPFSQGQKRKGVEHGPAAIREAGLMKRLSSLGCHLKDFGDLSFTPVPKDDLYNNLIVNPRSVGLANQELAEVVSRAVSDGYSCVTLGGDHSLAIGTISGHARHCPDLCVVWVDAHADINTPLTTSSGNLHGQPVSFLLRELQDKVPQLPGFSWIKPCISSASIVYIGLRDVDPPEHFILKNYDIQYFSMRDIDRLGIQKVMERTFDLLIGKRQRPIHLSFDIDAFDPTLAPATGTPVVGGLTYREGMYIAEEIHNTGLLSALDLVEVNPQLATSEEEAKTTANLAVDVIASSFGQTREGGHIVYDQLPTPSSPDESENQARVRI

[6] = biological target: T3, Proteasome subunit beta (Trypanosoma cruzi) (UniProt O96673); experiment: Trypanosoma cruzi proteasome chymotrypsin-like activity (TcProtChymo) assay.; also: in the data most compounds retested in dose-response had high values; assay type: functional; details: 9.37 µM
T3 sequence (whole entry): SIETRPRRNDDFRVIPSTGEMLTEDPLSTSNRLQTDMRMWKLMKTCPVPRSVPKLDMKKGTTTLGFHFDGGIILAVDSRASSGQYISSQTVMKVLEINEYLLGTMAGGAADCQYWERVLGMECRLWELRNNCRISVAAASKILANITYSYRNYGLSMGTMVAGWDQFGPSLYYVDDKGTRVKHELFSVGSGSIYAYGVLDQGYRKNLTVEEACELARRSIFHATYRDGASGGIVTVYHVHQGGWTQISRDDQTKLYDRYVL

Homo sapiens = species on record: Homo sapiens; experiment: To identify inhibition of the IFN signalling (Jak-Stat) pathway via expression of an eGFP reporter gene under the control of an IFN-stimulated response element (ISRE) containing MxA promoter.; assay type: functional; details: 30 µM
[7] = biological target: T4, Tyrosyl-tRNA synthetase, putative (Trypanosoma cruzi (strain CL Brener)) (UniProt Q4DSP6); experiment: Trypanosoma cruzi tyrosyl tRNA synthetase (TcYRS) _High Tyrosine SOP; assay type: functional; details: 30 µM; also: in the data most compounds retested in dose-response had high values
T4 sequence (whole entry): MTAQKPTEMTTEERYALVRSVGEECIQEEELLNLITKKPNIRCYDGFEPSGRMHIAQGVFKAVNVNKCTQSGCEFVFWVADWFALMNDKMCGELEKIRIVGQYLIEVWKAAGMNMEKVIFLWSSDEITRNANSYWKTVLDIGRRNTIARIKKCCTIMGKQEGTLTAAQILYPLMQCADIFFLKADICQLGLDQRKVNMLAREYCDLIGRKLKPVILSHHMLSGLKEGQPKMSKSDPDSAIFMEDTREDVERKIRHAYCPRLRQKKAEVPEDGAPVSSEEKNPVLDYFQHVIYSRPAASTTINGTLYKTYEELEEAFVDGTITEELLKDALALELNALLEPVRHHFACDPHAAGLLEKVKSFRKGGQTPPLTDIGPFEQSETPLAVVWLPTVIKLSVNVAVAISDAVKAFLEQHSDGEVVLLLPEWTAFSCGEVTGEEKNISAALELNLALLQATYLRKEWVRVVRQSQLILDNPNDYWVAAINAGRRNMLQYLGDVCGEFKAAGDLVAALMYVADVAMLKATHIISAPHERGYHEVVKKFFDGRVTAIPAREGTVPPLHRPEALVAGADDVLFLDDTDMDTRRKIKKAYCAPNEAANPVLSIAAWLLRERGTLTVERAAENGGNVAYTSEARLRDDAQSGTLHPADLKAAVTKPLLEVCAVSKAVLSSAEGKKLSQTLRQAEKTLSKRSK

[8] = biological target: T4, Tyrosyl-tRNA synthetase, putative (Trypanosoma cruzi (strain CL Brener)); experiment: Trypanosoma cruzi tyrosyl tRNA synthetase (TcYRS) SOP; assay type: functional; details: 30 µM
[9] = biological target: Chromo domain-containing protein 1 (Saccharomyces cerevisiae (strain ATCC 204508 / S288c) (Baker's yeast)) (UniProt P32657); experiment: ScCHD-1 Enzyme Inhibition Assay; assay type: functional; details: 30 µM; also: in the data most compounds retested in dose-response had high values
Chromo domain-containing protein 1 (Saccharomyces cerevisiae (strain ATCC 204508 / S288c) (Baker's yeast)), sequence (P32657 whole entry, the tested form may be a part): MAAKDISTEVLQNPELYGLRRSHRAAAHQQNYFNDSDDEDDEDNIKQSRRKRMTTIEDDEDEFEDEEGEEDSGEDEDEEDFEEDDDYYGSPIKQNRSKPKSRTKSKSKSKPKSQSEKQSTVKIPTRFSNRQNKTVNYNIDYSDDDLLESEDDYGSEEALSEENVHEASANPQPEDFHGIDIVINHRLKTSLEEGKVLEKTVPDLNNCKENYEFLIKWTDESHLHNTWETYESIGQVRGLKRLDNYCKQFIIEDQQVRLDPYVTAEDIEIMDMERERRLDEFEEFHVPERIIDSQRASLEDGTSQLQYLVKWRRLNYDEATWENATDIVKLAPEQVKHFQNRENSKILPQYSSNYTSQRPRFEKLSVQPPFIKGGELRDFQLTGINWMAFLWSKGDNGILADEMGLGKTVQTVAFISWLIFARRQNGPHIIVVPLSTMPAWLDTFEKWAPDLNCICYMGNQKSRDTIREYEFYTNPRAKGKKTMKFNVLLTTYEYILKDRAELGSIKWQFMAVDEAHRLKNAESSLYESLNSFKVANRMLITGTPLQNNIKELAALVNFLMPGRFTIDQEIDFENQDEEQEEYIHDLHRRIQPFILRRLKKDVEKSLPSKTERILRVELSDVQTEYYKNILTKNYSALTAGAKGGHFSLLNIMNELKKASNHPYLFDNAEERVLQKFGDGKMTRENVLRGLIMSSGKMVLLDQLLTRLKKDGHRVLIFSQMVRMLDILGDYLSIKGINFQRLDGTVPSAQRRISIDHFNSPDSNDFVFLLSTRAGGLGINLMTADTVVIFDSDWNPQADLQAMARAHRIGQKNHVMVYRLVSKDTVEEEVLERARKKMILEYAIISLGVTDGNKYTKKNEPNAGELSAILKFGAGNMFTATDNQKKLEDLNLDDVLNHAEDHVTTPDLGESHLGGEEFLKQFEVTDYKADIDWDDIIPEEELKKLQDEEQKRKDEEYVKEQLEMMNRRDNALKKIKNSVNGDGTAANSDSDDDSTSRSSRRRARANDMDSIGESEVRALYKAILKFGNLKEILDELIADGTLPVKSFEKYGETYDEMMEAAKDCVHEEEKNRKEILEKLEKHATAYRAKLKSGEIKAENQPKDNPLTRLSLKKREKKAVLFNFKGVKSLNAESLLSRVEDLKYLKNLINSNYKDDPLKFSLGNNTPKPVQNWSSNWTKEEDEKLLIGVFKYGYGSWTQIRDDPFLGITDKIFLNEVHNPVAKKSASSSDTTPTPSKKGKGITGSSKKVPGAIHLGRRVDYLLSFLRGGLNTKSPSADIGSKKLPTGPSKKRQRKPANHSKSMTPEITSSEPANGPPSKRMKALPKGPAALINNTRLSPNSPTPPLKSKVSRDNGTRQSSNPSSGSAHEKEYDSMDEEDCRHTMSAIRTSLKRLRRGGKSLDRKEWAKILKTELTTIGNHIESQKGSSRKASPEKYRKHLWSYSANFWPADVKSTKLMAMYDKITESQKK

Sialic acid-binding Ig-like lectin 9 (Homo sapiens), sequence (Q9Y336 whole entry): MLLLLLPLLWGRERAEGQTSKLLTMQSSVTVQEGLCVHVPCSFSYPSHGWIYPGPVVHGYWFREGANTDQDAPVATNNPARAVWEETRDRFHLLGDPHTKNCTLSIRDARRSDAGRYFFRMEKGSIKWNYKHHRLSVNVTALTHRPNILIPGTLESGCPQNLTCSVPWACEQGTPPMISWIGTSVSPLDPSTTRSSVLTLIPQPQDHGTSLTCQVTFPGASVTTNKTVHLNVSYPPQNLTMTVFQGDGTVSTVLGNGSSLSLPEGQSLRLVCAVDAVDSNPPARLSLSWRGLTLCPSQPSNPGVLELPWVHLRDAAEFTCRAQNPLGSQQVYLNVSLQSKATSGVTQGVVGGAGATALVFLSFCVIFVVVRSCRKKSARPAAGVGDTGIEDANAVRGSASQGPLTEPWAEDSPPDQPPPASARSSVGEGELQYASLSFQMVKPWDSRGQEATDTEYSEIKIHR
Protein translocase subunit SecA (Escherichia coli (strain K12)), sequence (P10408 whole entry): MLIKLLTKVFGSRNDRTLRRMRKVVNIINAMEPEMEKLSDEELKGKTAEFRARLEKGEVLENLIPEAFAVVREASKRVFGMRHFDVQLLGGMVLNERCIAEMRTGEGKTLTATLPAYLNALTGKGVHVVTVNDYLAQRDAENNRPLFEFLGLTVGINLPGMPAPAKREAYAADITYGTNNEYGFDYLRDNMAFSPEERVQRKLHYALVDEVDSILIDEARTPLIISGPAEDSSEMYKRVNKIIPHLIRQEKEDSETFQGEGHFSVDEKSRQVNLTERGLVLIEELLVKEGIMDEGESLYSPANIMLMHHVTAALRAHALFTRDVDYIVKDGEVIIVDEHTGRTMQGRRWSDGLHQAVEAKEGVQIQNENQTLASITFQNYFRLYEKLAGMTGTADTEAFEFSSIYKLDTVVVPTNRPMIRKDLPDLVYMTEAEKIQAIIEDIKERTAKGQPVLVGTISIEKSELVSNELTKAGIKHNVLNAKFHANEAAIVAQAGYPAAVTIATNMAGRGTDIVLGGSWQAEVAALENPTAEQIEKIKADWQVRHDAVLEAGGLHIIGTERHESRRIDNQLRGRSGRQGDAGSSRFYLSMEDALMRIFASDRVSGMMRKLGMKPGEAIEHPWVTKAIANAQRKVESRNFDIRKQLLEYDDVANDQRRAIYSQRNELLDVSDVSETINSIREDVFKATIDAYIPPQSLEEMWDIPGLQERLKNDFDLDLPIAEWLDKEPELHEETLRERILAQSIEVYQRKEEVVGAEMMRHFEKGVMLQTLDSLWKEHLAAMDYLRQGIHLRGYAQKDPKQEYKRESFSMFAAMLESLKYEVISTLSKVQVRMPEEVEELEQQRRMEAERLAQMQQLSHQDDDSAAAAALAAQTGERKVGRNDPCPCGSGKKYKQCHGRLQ

Structure (SMILES) | Percent Effect [1] [%] | Percent Effect [2] [%] | Percent Effect [3] [%] | Percent Effect [4] [%] | Percent Effect (Trypanosoma cruzi) [%] | Percent Effect [5] [%] | Percent Effect [6] [%] | Percent Effect (Homo sapiens) [%] | Percent Effect [7] [%] | Percent Effect [8] [%] | Percent Effect [9] [%]
Cc1nc(C)n(C2CCCN(C(=O)c3csc(C(C)C)n3)C2)n1 (stereo unspecified) | -5.33 | 29.7 | -10.5 | 12.2 | 8.4 | -10.4 | 8.83 | 14.5 | 8.37 | 28.4 | -17.4
O=S(=O)(NCC1CCN(c2cnccn2)CC1)c1c(F)cccc1F | 0.613 | 5.2 | -0.808 | -3.89 | -5.82 | 9.68 | 5.74 | 8.19 | 3.17 | 6.41 | -7.48
CN(Cc1ccsc1)C(=O)c1cccc(F)c1 | -5.35 | 20.8 | 1.32 | 3.27 | -2.06 | -1.07 | 5.74 | 9.71 | 3.88 | 19.5 | -9.1
COc1cccc(N2CCN(Cc3ncc[nH]3)CC2=O)c1 | -0.114 | 6.94 | -20.4 | -7.16 | -1.85 | -0.442 | 12.3 | -17.7 | -2.1 | 10.3 | -4.76
CN(C)C(=O)N1C[C@H]2CN(Cc3cccc(F)c3)C(=O)[C@H]2C1 | -4.01 | 10.8 | 7.46 | -7.24 | -4.2 | 0.955 | 20.9 | 4.49 | 0 | -7.69 | -1.2
Cc1nc2ccccc2c(=O)n1CCC(=O)N1CCSCC1 | -6.49 | 13.2 | 14.1 | 6.54 | 3.19 | 0 | 6.85 | 4.99 | 6.37 | 17.1 | -13.3
O=C(c1cccs1)N1CCC(Cn2nc(-c3ccco3)ccc2=O)CC1 | 0.0559 | 6.76 | 15.8 | 0.867 | -6.92 | 3.02 | 26.8 | 13.6 | 10.8 | 14.3 | 1.29
Cc1cnn(CC2CCCN2C(=O)c2cnc3n[nH]c(C)c3c2)c1 (stereo unspecified) | -6.55 | 16.5 | 0.256 | -4.46 | 2.36 | 0.645 | 7.55 | 2.33 | 3.12 | 20.2 | -32.5
Cc1c[nH]c(CN(C)c2nc(C3CCCC3)nc3c2cnn3C)n1 | -3.47 | 1.39 | 3.98 | -7.75 | -3.01 | 2.21 | 3.68 | -3.43 | 0 | 2.56 | -2.96
Cc1cnc(NC(=O)N2CCCC2)s1 | -4.49 | 2.7 | -1.71 | 2.98 | 8.5 | -0.744 | 15.4 | 6.72 | 1.07 | 3.7 | 1.48
Cc1ccc(N2CCCc3sc(C(=O)NCc4cccnc4)nc32)nn1 | -3.86 | -8.22 | -0.787 | 3.77 | 7.54 | -7.19 | 5.39 | -8.08 | 1.04 | 6.17 | -2.84
CS(=O)(=O)N1CCCN(C(=O)c2ccc(Cn3ccccc3=O)o2)CC1 | 0.345 | 10.8 | -1.54 | -9.12 | -8.45 | 2.77 | 5.03 | 12.3 | 6.93 | 15.8 | -7.1
CN(C)C(CNS(=O)(=O)c1ccc(F)cc1F)c1cccn1C (stereo unspecified) | -6.84 | 8.22 | 2.21 | -1 | -4.9 | 2.73 | 10.8 | 13.6 | 4.3 | 12.5 | -4.19
Cn1cc(CN2CC3(CCN(C(=O)c4ccoc4)C3)C2)cn1 | -1.29 | -2.74 | 4.12 | -0.00343 | -3.77 | -1.6 | 10.2 | 15.8 | -1.04 | -1.24 | -6.08
Cc1cnn(CC2CCCCN2CCC(=O)Nc2cc(C)on2)c1 (stereo unspecified) | -4.7 | 3.8 | -0.138 | 0.417 | 0.308 | -1.07 | 11.7 | -10.4 | 1.04 | 12.7 | -13.7
Fc1ccc(CN2CCC(c3nccnc3-n3ccnc3)CC2)cc1 | -8.16 | 17.6 | 8.26 | 0.663 | 3.75 | -3.02 | 12.5 | 17.9 | 3.23 | 3.9 | -17.3
